From the supplement of paper PMC12808144
Unmarked numbers belong to inactive results.

Test system: Mel-DCC-11-R
Assay: cell viability relative to DMSO control (fraction of DMSO control); higher = less cytotoxic, active = 0.8 or less
Details: 1 µM; 120 h; vemurafenib co-treatment 0 µM
Method: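 Same 315-drug TargetMol library at 1 µM in duplicate, 120 h, ATPlite luminescence normalised to DMSO controls, on the vemurafenib-resistant subline Mel-DCC-11-R cultured alone or with 8 µM vemurafenib co-treatment (Mel-DCC-11-R + V).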

| Structure (SMILES) | cell viability |
| --- | --- |
| C=CC(=O)N1CCC[C@@H](n2nc(-c3ccc(Oc4ccccc4)cc3)c3c(N)ncnc32)C1 [Ibrutinib] | 0.855 |
| CC(O)(P(=O)(O)O)P(=O)(O)O [Etidronate] | 1.12 |
| COC(=O)c1ccc2c(c1)NC(=O)/C2=C(\Nc1ccc(N(C)C(=O)CN2CCN(C)CC2)cc1)c1ccccc1 [Nintedanib] | 1.01 |
| CC(=O)O[C@]1(C(C)=O)CC[C@H]2[C@@H]3CCC4=CC(=O)CCC4=C3[C@@H](c3ccc(N(C)C)cc3)C[C@@]21C [Ulipristal acetate] | 1.13 |
| C1=C/COCc2cc(ccc2OCCN2CCCC2)Nc2nccc(n2)-c2cccc(c2)COC/1 [Pacritinib] | 1.46 |
| CN(C)C/C=C/C(=O)Nc1cc2c(Nc3ccc(F)c(Cl)c3)ncnc2cc1O[C@H]1CCOC1 [Afatinib] | 1.09 |
| C[C@]12CC[C@@H]3c4ccc(O)cc4C[C@@H](CCCCCCCCCS(=O)CCCC(F)(F)C(F)(F)F)[C@H]3[C@@H]1CC[C@@H]2O (stereo not given in full) [Fulvestrant] | 0.987 |
| C[C@@H](Oc1cc(-c2cnn(C3CCNCC3)c2)cnc1N)c1c(Cl)ccc(F)c1Cl [Crizotinib] | 1.16 |
| CC(=O)Nc1cccc(-n2c(=O)n(C3CC3)c(=O)c3c(Nc4ccc(I)cc4F)n(C)c(=O)c(C)c32)c1 [Trametinib] | 0.206 (active) |
| COc1ccc2cc1Oc1ccc(cc1)C[C@H]1c3c(cc4c(c3Oc3cc5c(cc3OC)CCN(C)[C@@H]5C2)OCO4)CCN1C [Cepharanthine] | 0.934 |
| C/C(=C\c1csc(C)n1)[C@@H]1C[C@@H]2O[C@]2(C)CCC[C@H](C)[C@H](O)[C@@H](C)C(=O)C(C)(C)[C@@H](O)CC(=O)N1 [Ixabepilone] | 0.67 (active) |
| Cc1ccc(=O)n(-c2ccccc2)c1 [Pirfenidone] | 1.03 |
| CC1(COc2ccc3c(c2)ncn3-c2ccc3cccc(N4CCC(N)CC4)c3n2)COC1 [Crenolanib] | 1.26 |
| CC(C)CN(C[C@@H](O)[C@H](Cc1ccccc1)NC(=O)O[C@H]1CCOC1)S(=O)(=O)c1ccc(N)cc1 [Amprenavir] | 0.854 |
| Cl.N=C1CCCN1Cc1[nH]c(=O)[nH]c(=O)c1Cl [Tipiracil hydrochloride] | 0.816 |
| CC(=O)c1c(C)c2cnc(Nc3ccc(N4CCNCC4)cn3)nc2n(C2CCCC2)c1=O [Palbociclib] | 1.76 |
| CCC1(O)C(=O)OCc2c1cc1n(c2=O)Cc2cc3cc(O)ccc3nc2-1 (stereo not given) [Hydroxy Camptothecine] | 0.422 (active) |
| CO[C@@]12[C@H](COC(N)=O)C3=C(C(=O)C(C)=C(N)C3=O)N1C[C@@H]1N[C@@H]12 [Mitomycin C] | 1.6 |
| CN(CCOc1ccc(CC2SC(=O)NC2=O)cc1)c1ccccn1.O=C(O)/C=C\C(=O)O (stereo not given) [Rosiglitazone maleate] | 0.97 |
| COc1cc(Nc2c(C#N)cnc3cc(OCCCN4CCN(C)CC4)c(OC)cc23)c(Cl)cc1Cl [Bosutinib] | 0.914 |

Same assay, conditions: 1 µM; 120 h; vemurafenib co-treatment 8 µM

| Structure (SMILES) | cell viability |
| --- | --- |
| C=CC(=O)N1CCC[C@@H](n2nc(-c3ccc(Oc4ccccc4)cc3)c3c(N)ncnc32)C1 [Ibrutinib] | 0.733 (active) |
| CC(O)(P(=O)(O)O)P(=O)(O)O [Etidronate] | 0.981 |
| COC(=O)c1ccc2c(c1)NC(=O)/C2=C(\Nc1ccc(N(C)C(=O)CN2CCN(C)CC2)cc1)c1ccccc1 [Nintedanib] | 0.803 |
| CC(=O)O[C@]1(C(C)=O)CC[C@H]2[C@@H]3CCC4=CC(=O)CCC4=C3[C@@H](c3ccc(N(C)C)cc3)C[C@@]21C [Ulipristal acetate] | 1.04 |
| C1=C/COCc2cc(ccc2OCCN2CCCC2)Nc2nccc(n2)-c2cccc(c2)COC/1 [Pacritinib] | 1.06 |
| CN(C)C/C=C/C(=O)Nc1cc2c(Nc3ccc(F)c(Cl)c3)ncnc2cc1O[C@H]1CCOC1 [Afatinib] | 0.792 (active) |
| C[C@]12CC[C@@H]3c4ccc(O)cc4C[C@@H](CCCCCCCCCS(=O)CCCC(F)(F)C(F)(F)F)[C@H]3[C@@H]1CC[C@@H]2O (stereo not given in full) [Fulvestrant] | 0.809 |
| C[C@@H](Oc1cc(-c2cnn(C3CCNCC3)c2)cnc1N)c1c(Cl)ccc(F)c1Cl [Crizotinib] | 0.825 |
| CC(=O)Nc1cccc(-n2c(=O)n(C3CC3)c(=O)c3c(Nc4ccc(I)cc4F)n(C)c(=O)c(C)c32)c1 [Trametinib] | 0.165 (active) |
| COc1ccc2cc1Oc1ccc(cc1)C[C@H]1c3c(cc4c(c3Oc3cc5c(cc3OC)CCN(C)[C@@H]5C2)OCO4)CCN1C [Cepharanthine] | 0.912 |
| C/C(=C\c1csc(C)n1)[C@@H]1C[C@@H]2O[C@]2(C)CCC[C@H](C)[C@H](O)[C@@H](C)C(=O)C(C)(C)[C@@H](O)CC(=O)N1 [Ixabepilone] | 0.377 (active) |
| Cc1ccc(=O)n(-c2ccccc2)c1 [Pirfenidone] | 1.1 |
| CC1(COc2ccc3c(c2)ncn3-c2ccc3cccc(N4CCC(N)CC4)c3n2)COC1 [Crenolanib] | 1.35 |
| CC(C)CN(C[C@@H](O)[C@H](Cc1ccccc1)NC(=O)O[C@H]1CCOC1)S(=O)(=O)c1ccc(N)cc1 [Amprenavir] | 0.833 |
| Cl.N=C1CCCN1Cc1[nH]c(=O)[nH]c(=O)c1Cl [Tipiracil hydrochloride] | 0.877 |
| CC(=O)c1c(C)c2cnc(Nc3ccc(N4CCNCC4)cn3)nc2n(C2CCCC2)c1=O [Palbociclib] | 1.15 |
| CCC1(O)C(=O)OCc2c1cc1n(c2=O)Cc2cc3cc(O)ccc3nc2-1 (stereo not given) [Hydroxy Camptothecine] | 0.224 (active) |
| CO[C@@]12[C@H](COC(N)=O)C3=C(C(=O)C(C)=C(N)C3=O)N1C[C@@H]1N[C@@H]12 [Mitomycin C] | 0.859 |
| CN(CCOc1ccc(CC2SC(=O)NC2=O)cc1)c1ccccn1.O=C(O)/C=C\C(=O)O (stereo not given) [Rosiglitazone maleate] | 1.12 |
| COc1cc(Nc2c(C#N)cnc3cc(OCCCN4CCN(C)CC4)c(OC)cc23)c(Cl)cc1Cl [Bosutinib] | 1.14 |
